A selection: hits, their analogues and other compounds. The true share with any hit is near 18%.
IL1B secr inh: inflammasome signaling inhibition, IL-1 beta readout; THP-1 LPS/ATP IL-1B secretion, AlphaLISA, 16 h; hits give low values; activity change, % at 57.5 µM; actives 4.7% (n = 360,000); AID 743279; in the data active means activity change below about -50%; inconclusive means mostly about -30% to -49%
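Secreted IL-1B measured by AlphaLISA bead assay after 16 h compound exposure of THP-1 cells; compounds (final up to 57.5 uM) added 1 h before LPS (250 ng/mL) and ATP (1.25 mM) stimulation; lower signal means less secretion.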
HepG2 viability: counter-screen for TGF-b inhibitors: cytotoxicity in HepG2 cells; actives 0.76% (n = 410,000); Potency, µM (top dose mostly 46.1 µM), actives largely listed as cytotoxic; HepG2 CAGA-GFP viability, ATP luminescence, 18 h; AID 588856
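CellTiter-Glo luminescence gave cytotoxicity after 18 hours at 37 degrees C. The cells were HepG2 CAGA-GFP in 1% FBS DMEM, stimulated with 500 pg/mL TGF-beta after compound addition. %Activity was normalised to no-cell wells (complete cell-killing) and DMSO (no toxicity), and curves were fitted and classified.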
DT40 TDP1 no CPT: qHTS for Inhibitors of human tyrosyl-DNA phosphodiesterase 1 (TDP1): qHTS in cells in absence of CPT. DT40 Tdp1-/- hTDP1 cells, no CPT, ATP luminescence, 48 h. Potency, µM (top dose mostly 46.2 µM), hits mostly inhibitors. actives 15% (n = 420,000); further: nearly all actives have a fitted effect of over 55% in size
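Chicken DT40 Tdp1-/- cells complemented with human TDP1, screened without camptothecin (DMSO vehicle only), 400 cells/well. Compounds pin-transferred, cells incubated at 37 °C for at least 48 hr. Growth read as ATP-dependent luminescence (CellTiter-Glo, 30 min at RT).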
TDP1 block: blocks human tyrosyl-DNA phosphodiesterase 1; Q9NUW8; AID 485290; recombinant TDP1, AlphaScreen DNA substrate cleavage; Potency, µM (top dose mostly 130 µM), most hits filed as inhibitors; actives 0.28% (n = 350,000); further: nearly all actives have a fitted effect of over 40% in size
Target sequence (Q9NUW8 whole entry, looked up): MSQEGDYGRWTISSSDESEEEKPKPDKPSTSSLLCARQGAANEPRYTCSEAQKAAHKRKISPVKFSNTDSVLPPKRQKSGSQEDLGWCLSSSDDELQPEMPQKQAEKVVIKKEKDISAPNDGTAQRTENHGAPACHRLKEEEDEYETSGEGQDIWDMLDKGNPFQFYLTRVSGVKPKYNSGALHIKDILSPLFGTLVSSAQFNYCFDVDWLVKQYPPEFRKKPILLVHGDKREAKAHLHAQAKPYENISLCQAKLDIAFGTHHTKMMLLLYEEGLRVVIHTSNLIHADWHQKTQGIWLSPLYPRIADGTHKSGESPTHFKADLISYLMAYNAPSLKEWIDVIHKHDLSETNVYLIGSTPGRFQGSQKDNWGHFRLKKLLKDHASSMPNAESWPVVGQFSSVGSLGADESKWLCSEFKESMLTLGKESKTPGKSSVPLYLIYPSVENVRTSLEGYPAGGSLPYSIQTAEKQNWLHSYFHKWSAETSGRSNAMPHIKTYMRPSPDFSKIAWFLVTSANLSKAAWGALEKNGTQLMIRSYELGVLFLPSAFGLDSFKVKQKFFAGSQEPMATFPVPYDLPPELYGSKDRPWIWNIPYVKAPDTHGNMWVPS
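AlphaScreen read-out: signal falls as enzyme removes the 3' tyrosine-FITC from a 5'-biotinylated DNA oligo (15 nM, 5 min, RT). Enzyme was E. coli-made recombinant Tdp1 at 1 nM, exposed to compound for 15 min beforehand; beads 10 ug/ml, 10 min.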
TGFb inhibitor: blocks TGF-b signaling | HepG2 CAGA-GFP TGF-b/SMAD3 reporter, GFP fluorescence, 18 h; TGF-beta stimulated, 500 pg/mL final | Potency, µM (top dose mostly 46.1 µM), actives largely listed as inhibitors | actives 1.2% (n = 410,000) | AID 588855; further: nearly all actives have a fitted effect of over 65% in size
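HEPG2 CAGA-GFP, 1000 cells/well; 2 h settle, 37 C; cpd via pin tool; TGF-b 500 pg/mL final; 18 h, 37 C; GFP imaging ex488/em500-530; %Activity normalised to -TGF-b and +DMSO controls; CRC fit, curve class.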
DT40 TDP1 CPT: growth inhibition of DT40 Tdp1-/-;hTDP1 cells with camptothecin (screen for TDP1 inhibitors) | AID 686979 | chicken DT40 Tdp1-/-;hTDP1 cells + 20 nM CPT, ATP luminescence, 48 h | Potency, µM (titrated, usually from 46.2 µM), hits mostly inhibitors | actives 12% (n = 420,000); further: nearly all actives have a fitted effect of over 55% in size
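Chicken DT40 Tdp1-/- cells stably complemented with human TDP1 were seeded at 400 cells/well in medium containing 20 nM camptothecin, exposed to pin-transferred compounds, and grown at 37 °C for at least 48 hr. Viability was read as ATP luminescence.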
Hits are given with their value; - = inactive; ? = inconclusive; . = no result given; ! = not confirmed by another sample; [ ] = dose if it differs, or a comment. Unless noted, the call rests on the fitted dose curve; in most records, active means well fitted curve in the direction sought with a large enough effect; inconclusive means small, poorly fitted or top-dose-only effect, or another doubt; inactive means no such curve, though single readings can be large; an effect the other way counts as inactive or inconclusive.

SMILES	IL1B secr inh	HepG2 viability	DT40 TDP1 no CPT	TDP1 block	TGFb inhibitor	DT40 TDP1 CPT
COc1ccc(C)cc1NC(=O)C1CCC(CNS(=O)(=O)c2ccc3c(c2)CCCC(=O)N3)CC1 (stereo not given)	.	-	4.6µM	-	-	9.2µM
COc1ccc(CCNC(=O)c2cnc3sc(N4CCCC4)nn3c2=O)cc1OC	.	-	23µM	-	?	?
COc1cccc(NS(=O)(=O)c2ccc(-c3cc(C)no3)s2)c1	.	-	23.1µM	-	?	?
O=C(OCC(=O)N1CCN(C(=O)c2ccco2)CC1)c1cc(-c2cccc(Br)c2)nc2ccccc12	-67	-	-	-	-	?
CC(NC(=O)C12CC3CC(C1)CC(n1cncn1)(C3)C2)C12CC3CC(CC(C3)C1)C2 (stereo not given)	-	-	8.2µM	-	-	10µM
Cc1cc(/C=N\NC(=O)COc2cccc3cccnc23)c(C)n1-c1ccc(Br)cc1	-	-	-	-	?	?
COCCCNC(=S)N1CCN(c2ccc([N+](=O)[O-])cc2)CC1	-	-	8.2µM	-	-	16.4µM
COc1ccc(-c2noc(CN(C(=O)c3c(-c4ccccc4Cl)noc3C)C(C)C)n2)cc1	-	-	23µM	-	?	16µM
O=P(OCC1CC1)(c1ccccc1)c1ccccc1	-	-	-	-	-	-
O=C(Cc1cccc(C(F)(F)F)c1)NCc1cccc(Cl)c1	-	-	?	-	-	-
Cc1nn(C)cc1CN(C)C(=O)c1cc(-c2ccccc2)nc2ccc(Br)cc12	-	-	15µM	-	-	16µM
COc1cc(OC)cc(-c2sc3ccc(OC)cc3c2-c2ccc(OCCN3CCCCC3)cc2)c1	-	-	?	-	?	?
COC(=O)c1sc2nc(-c3ccccc3)nc(N3CCN(C)CC3)c2c1C	-	-	26µM	-	-	?
CC1=C(C(=O)N(C)C)CC(CC(=O)NCCc2ccccn2)C(=O)N1CCCN1CCCC1=O (stereo not given)	-	-	-	.	-	-
COc1ccc(NC(=O)Cn2nnc(-c3ccccc3NS(=O)(=O)c3ccccc3)n2)cc1	-	-	18µM	-	?	23µM
CCOC(=O)COc1ccccc1C1C(C(=O)OC)=C(C)NC2=C1C(=O)c1ccccc12 (stereo not given)	.	-	?	.	15.8µM	?
COc1cccc(C(=O)Nc2cccc(-c3cn4ccsc4n3)c2)c1OC	.	-	?	-	-	?
CCCCNC(=O)Nc1ccc(C2SCCS2)cc1	.	-	16µM	-	-	?
N#C/C(=C\c1c[nH]c2ccccc12)C(=O)NC1CC1	?	-	-	.	-	-
CCOc1ccc(C(=O)NC(=S)Nc2cccnc2)cc1	-	-	-	-	-	-
CC(C)CCn1c(N2CCCC2)nc2c1c(=O)n(C)c(=O)n2C	-	-	21µM	.	-	?
CN(CCc1ccccc1)C(=O)c1ccc(NC(=O)Cc2ccc(NC(=O)C3CCN(C(=O)C4CCC4)CC3)cc2)cc1	?	-	10µM	.	-	?
CCc1cccc(C)c1NC(=O)C(CC)n1nc(C)c2c(C)n(-c3ccccc3)nc2c1=O (stereo not given)	.	-	-	-	-	-
Cc1oc2ncnc(N3CCCCC3)c2c1C(=O)N1CCN(c2cccc(C(F)(F)F)c2)CC1	.	-	13µM	-	-	16µM
O=Cc1ccc2ccc3cccnc3c2n1	?	-	3.3µM	.	?	5.2µM
SMILES	IL1B secr inh	HepG2 viability	DT40 TDP1 no CPT	TDP1 block	TGFb inhibitor	DT40 TDP1 CPT
O=C(c1ccc2c(=O)n(Cc3ccc4c(c3)OCO4)c(=O)[nH]c2c1)N1CCN(c2ccccc2)CC1	-	-	-	-	-	-
CC(NC(=O)CCc1c[nH]c2ccccc12)c1ccccc1 (stereo not given)	-	-	-	.	-	-
OC1CCN(c2c3c(nc4cc(-c5ccc(Cl)cc5)nn24)CCC3)CC1	?	-	20.6µM	-	?	23.1µM
COc1ccc(Cc2nnc3sc(SCC(=O)Nc4ccccc4)nn3c2=O)cc1OC	-	-	?	-	-	?
COc1cc2c(cc1O)CC[C@@H]1[C@@H]2CC[C@]2(C)[C@@H](O)CC[C@@H]12	-	-	4.61µM	-	-	1.84µM
COc1ccc(-n2c(=O)c(CCc3ccccc3)nc3cnc(N4CCOCC4)nc32)cc1	.	.	-	.	.	-
CCOc1ccc(N(Cc2ccccc2)C(=O)c2nc(SC)ncc2Cl)cc1	.	-	6.5µM	-	?	13µM
CNC(=O)c1c(NC(=O)c2ccc(S(=O)(=O)N3CCCC(C)C3)cc2)sc2c1CCC2 (stereo not given)	.	-	18.4µM	-	-	20.6µM
COc1cccc(CNC(=O)C(=O)NCC(c2cccs2)S(=O)(=O)c2cccs2)c1 (stereo not given)	.	-	21µM	-	?	?
CCCCOc1ccc(CNn2c(C)nc3ccccc3c2=O)cc1	-	-	23.1µM	-	-	?
CCN(CC(=O)Nc1ccc(NC(C)=O)cc1)C(=O)CCCc1nc2ccccc2c(=O)[nH]1	-	-	-	-[0.505 µM]	-	-
O=C(O)C1(C(=O)O)CCC1.[NH2-].[NH2-].[Pt+2]	.	.	.	-	.	.
O=C(N/N=C\c1cccc([N+](=O)[O-])c1O)C1COc2ccccc2O1 (stereo not given)	-	-	5.2µM	-	-	5.2µM
COc1cc(-c2cnc3c(NC=O)cc(-c4cccc(C(=O)NCCN(C)C)c4)cn23)cc(OC)c1OC	-	-	15µM	.	-	?
CN(CC(=O)NCC1CCCO1)S(=O)(=O)c1ccc2ccccc2c1 (stereo not given)	-	-	-	.	-	-
COc1ccccc1C(=O)NNC(=S)NC(=O)c1sc2ccccc2c1Cl	-	-	8.2µM	-	-	15µM
CCCCN(C=O)c1c(CC)nc2ccc(C(=O)N(C)Cc3ccccc3)cn12	-	-	-	.	-	-
CCC1(O)CC2CN(CCc3c([nH]c4ccccc34)[C@@](C(=O)OC)(c3cc4c(cc3OC)N(C)C3[C@]45CCN4CC=C[C@@](CC)([C@@H](OC(C)=O)[C@]3(O)C(=O)OC)[C@H]45)C2)C1 (stereo not given in full)	.	.	.	-	.	.
Cc1c(C)c2ccc(OCC(=O)N3CCC(C(=O)O)CC3)cc2oc1=O	-	-	-	.	-	-
COc1ccc(CNC(=O)CN2C(=O)CC(c3ccc(C)c(C)c3)=Nc3ccccc32)cc1	.	-	?	-	?	?
CC(c1ccon1)N(C)Cc1cn(C)nc1-c1cccc(Cl)c1 (stereo not given)	-	-	16µM	.	-	?
O=C1CCN(Cc2ccccc2)C=C1c1ccc(Cl)cc1	-	-	?	-	-	23µM
O=C(COC(=O)c1n[nH]c2ccccc12)NCCc1ccccc1	-	-	?	-	-	-

From PubChem BioAssay
